Shiga inhibitor: A qHTS for Small Molecule Inhibitors of Shiga Toxin. Vero cells, Shiga toxin protein synthesis inhibition reporter. inhibition, % at 38.7 µM. 290,000 tested, 9.2% active. AID 2315, 2010; in the data active = inhibition mostly above about 28%, no sharp cut-off; inactive = mostly below about 43%
Pf growth 96h: Primary qHTS for delayed death inhibitors of the malarial parasite plastid, 96 hour incubation; 320,000 tested, 6.9% active; AID 504834, 2011; P. falciparum luciferase reporter growth, 96 h; Potency, µM (doses to about 28.7 µM), hits mostly inhibitors
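P. falciparum expressing integrated firefly luciferase, in erythrocytes at 2% hematocrit, 0.05% parasitemia, incubated with compounds 96 h at 37 C, 5% CO2. Growth inhibition read as loss of luminescence; two-generation exposure targets delayed-death apicoplast inhibitors.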
NS1 inh: qHTS Assay for Inhibitors of Influenza NS1 Protein Function; Potency, µM (series often up to 46.1 µM); 270,000 tested, 0.4% active; calls by dose curve; note: actives are rising curves; nearly all actives have a fitted effect of over 50% in size
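S. cerevisiae expressing influenza A NS1, grown in glucose, washed, then diluted 1:100 into pH 6.0 -URA galactose medium with 23 nl compound. Growth recovery read as OD600; NS1-free strain serves as control.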
Pf growth 48h: Primary qHTS for delayed death inhibitors of the malarial parasite plastid, 48 hour incubation; P. falciparum luciferase growth in erythrocytes, 48 h; Potency, µM (series often up to 28.7 µM), actives largely listed as inhibitors; 310,000 tested, 5.9% active; AID 504832, 2011
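Growth was read as firefly luciferase luminescence after a 48 h, 37 C, 5% CO2 exposure of compounds to reporter-bearing P. falciparum cultures (0.1% parasitemia, 2% hematocrit final) in Albumax-supplemented RPMI 1640.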
CHX counter: Cycloheximide Counterscreen for Small Molecule Inhibitors of Shiga Toxin. cell reporter, cycloheximide protein synthesis inhibition counterscreen. max response, %. 300,000 tested, 12% active. AID 2314, 2010; in the data active = max response mostly above about 13%, no sharp cut-off; inactive = mostly below about 14%; note: read at 38.3 µM for the half of the compounds with a filed dose
Giardia FBPA inh-1: qHTS Assay for Inhibitors of Fructose-1,6-bisphosphate Aldolase from Giardia Lamblia; A8B2U2; purified Giardia FBPA; Potency, µM (titrated, usually from 59.6 µM), usual class: inhibitors; 290,000 tested, 0.71% active; note: nearly all actives have a fitted effect of over 55% in size
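40 nM FBPA preincubated 10 min at RT with compound (up to 57.5 uM final), then substrate plus GAPDH/TPI/NAD/arsenate coupling and diaphorase/resazurin added. Fluorescence read after 20 min at RT, 525/598 nm.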
Giardia growth: qHTS Assay for Inhibitors of Fructose-1,6-bisphosphate Aldolase from Giardia Lamblia: Giardia lamblia growth inhibition; shares compounds with Giardia FBPA inh-1; Giardia lamblia trophozoite growth inhibition; Potency, µM (doses to about 57.5 µM), most hits filed as inhibitors; 1,500 tested, 5% active; AID 2785, 2010;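 note: trophozoites exposed to compound for 48 h at 37 °C; nearly all actives have a fitted effect of over 70% in size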
Mammal cell tox: qHTS Assay for Inhibitors of Fructose-1,6-bisphosphate Aldolase from Giardia Lamblia: Mammalian cellular toxicity; mammalian cell viability counter-screen, qHTS; Potency, µM (series often up to 57.5 µM), hits mostly inhibitors; shares compounds with Giardia FBPA inh-1; 1,500 tested, 4% active;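 note: Chinese hamster ovary cells used as mammalian cytotoxicity surrogate; viability measured as cellular ATP by luminescence; compound exposure lasted 48 h before reading; nearly all actives have a fitted effect of over 60% in size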
Giardia FBPA inh-2: qHTS Assay for Inhibitors of Fructose-1,6-bisphosphate Aldolase from Giardia Lamblia: Primary screen confirmation. purified Giardia aldolase enzyme activity, qHTS. AID 2787, 2010. Potency, µM (highest dose often 57.5 µM), most hits filed as inhibitors. shares compounds with Giardia FBPA inh-1. 1,500 tested, 5% active; note: nearly all actives have a fitted effect of over 45% in size
Rabbit FBPA inh: qHTS Assay for Inhibitors of Fructose-1,6-bisphosphate Aldolase from Giardia Lamblia: Rabbit FBPA Selectivity; shares compounds with Giardia FBPA inh-1; AID 2794, 2010; Potency, µM (highest dose often 57.5 µM), usual class: inhibitors; Rabbit muscle FBPA enzyme inhibition, selectivity counter-screen; 1,500 tested, 4% active; note: nearly all actives have a fitted effect of over 60% in size
Target sequence (P00883 whole entry, looked up): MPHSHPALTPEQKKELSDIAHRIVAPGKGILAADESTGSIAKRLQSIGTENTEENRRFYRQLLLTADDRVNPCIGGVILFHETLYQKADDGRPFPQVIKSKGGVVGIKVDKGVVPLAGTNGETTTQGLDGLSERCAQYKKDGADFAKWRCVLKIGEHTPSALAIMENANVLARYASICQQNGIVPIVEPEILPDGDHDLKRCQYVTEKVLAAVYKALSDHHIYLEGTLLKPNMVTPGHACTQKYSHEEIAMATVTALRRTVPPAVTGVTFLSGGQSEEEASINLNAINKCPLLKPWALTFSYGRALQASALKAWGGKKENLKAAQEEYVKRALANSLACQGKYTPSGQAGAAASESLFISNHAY
GAPDH coupling: qHTS Assay for Inhibitors of Fructose-1,6-bisphosphate Aldolase from Giardia Lamblia: Coupling assay counterscreen confirmation. shares compounds with Giardia FBPA inh-1. GAPDH coupling enzyme counterscreen, biochemical, qHTS. Potency, µM (highest dose often 57.5 µM), actives largely listed as inhibitors. 1,500 tested, 6% active. AID 2795, 2010; note: nearly all actives have a fitted effect of over 55% in size
Hits are given with their value; n = inactive; u = inconclusive; x = no result given; [ ] = dose if it differs, or a comment. Sampled rows, rich in hits. Any-hit rate of the full collection: about 21%. Unless noted, calls come from the whole dose curve; as a rule, active = well fitted curve in the direction sought with a large enough effect; inconclusive = small, poorly fitted or top-dose-only effect, or another doubt; inactive = no such curve, though single readings can be large; an effect the other way counts as inactive or inconclusive.

SMILES	Shiga inhibitor	Pf growth 96h	NS1 inh	Pf growth 48h	CHX counter	Giardia FBPA inh-1	Giardia growth	Mammal cell tox	Giardia FBPA inh-2	Rabbit FBPA inh	GAPDH coupling
Cc1ccc(NC(=O)C2CCCN(S(=O)(=O)c3ccc(-n4cnnn4)cc3)C2)cc1 (stereo unspecified)	n	n	n	n	n	x	x	x	x	x	x
CC(=O)NNC(=O)c1sc(=S)n2c1[nH]c(=O)c1sccc12	n	u	x	n	n	17.7µM	n	n	n	u	n
O=C(NCC1CCCCC1)c1cc(S(=O)(=O)N2CCOCC2)ccc1F	x	n	x	u	x	x	x	x	x	x	x
Cc1ccc(C(=O)Nc2ccc3[nH]c(=O)[nH]c3c2)c(C)c1	n	n	x	n	n	n	x	x	x	x	x
Cc1ccc(/C=C2\SC(=S)N(NS(=O)(=O)c3ccc(C)cc3)C2=O)cc1	n	n	n	n	n	25µM	n	n	n	n	n
O=[N+]([O-])c1ccc(S(=O)(=O)N2CCN(Cc3ccco3)CC2)cc1	n	n	n	n	n	x	x	x	n	n	n
CCn1c(SCC(=O)c2ccc(O)c(O)c2)nnc1-c1ccccc1OC	n	x	n	u	n	3.2µM	u	n	n	n	n
Cc1cc(NC(=O)CC2Oc3ccccc3NC2=O)ccc1Br (stereo unspecified)	n	u	n	n	n	n	x	x	x	x	x
CSc1ccccc1C(=O)NC1CCCN(Cc2ccccc2F)C1 (stereo unspecified)	n	n	n	n	n	n	x	x	x	x	x
Cc1ccc2c(C)c(C(=O)N(Cc3ccc(N(C)C)cc3)C3CCS(=O)(=O)C3)oc2c1 (stereo unspecified)	n	u	n	u	n	n	x	x	x	x	x
Cc1cc(NC(=O)CCC(=O)N(CCC(C)C)C(C(=O)NCC2CCCO2)c2ccccc2C)no1 (stereo unspecified)	n	n	n	u	n	n	x	x	x	x	x
Cc1ccc(C)c(/C=N/Nc2nc3ccccc3c(=O)n2O)c1	33.8	n	n	n	22.2	15.8µM	u	n	n	n	n
COC(=O)[C@@H](N)CS	n	n	n	n	n	16µM	n[10.4 µM]	n	n	n	n
O=C(NCc1ccccc1Br)C1CCCO1 (stereo unspecified)	n	u	n	n	n	n	x	x	x	x	x
COc1cc(C(=O)NC(=S)Nc2ccc([N+](=O)[O-])cc2)cc(OC)c1OC	n	n	n	n	n	12.6µM	n	n	n	n	n
CCOc1ccc2[nH]c(S(=O)(=O)CC)nc2c1Cl	n	n	n	n	n	3.55µM	n	n	n	n	n
O=C(NCC(=O)N1CC=C(c2ccccc2)CC1)c1ccco1	x	n	x	n	x	x	x	x	x	x	x
COc1ccc(OC)c(NC(=O)CCNC(=O)c2ccco2)c1	n	n	n	n	n	n	x	x	x	x	x
COc1ccc(-n2c(C)cc(/C=N/Nc3nnc(C)n3N)c2C)cc1	n	n	n	u	19.3	6.29µM	n[10.4 µM]	n	20µM	u	u
